Screens deposited in PubChem by National Center for Advancing Translational Sciences (NCATS).
TRPV1 PAM – human TRPV1 potentiation | potentiation, % at 8.33 µM | Q8NER1 | hit rate 0.02% among 320,000 | TRPV1-expressing cells, Fluo-8 calcium influx, capsaicin EC20 potentiation; in the data active means potentiation above about 80%; inconclusive means between about 30% and that limit
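Fluo-8 calcium influx in TRPV1-expressing cells, kinetic read (ex 480/em 520 nm). Compound added and read 3 min for agonist activity, followed by capsaicin at EC20 final and 2 min further read for enhancement.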
TRPV1 agonist – agonists of human vanilloid receptor 1 (TRPV1) | Q8NER1 | TRPV1-expressing cells, Fluo-8 calcium influx, agonist mode | hit rate 0.19% among 320,000 | activation, % at 8.33 µM | AID 540275; in the data active means activation above about 80%; inconclusive means between about 30% and that limit
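TRPV1-expressing cells were cultured overnight at 35.5C and loaded with Fluo-8 calcium dye for 40 to 90 min at room temperature. After a 10 s baseline, compound was added and calcium influx was read kinetically for 3 min (ex 480/em 520 nm).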
FUS yeast rescue – rescues growth of FUS-expressing yeast. S. cerevisiae FUS-expressing, growth rescue, OD600, 24 h. Potency, µM (highest dose often 76.6 µM), usual class: activators. hit rate 0.24% among 390,000; further: nearly all actives have a fitted effect of over 55% in size
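Yeast FUS proteinopathy model; galactose-induced FUS (2%), starting OD 0.005. Cpds in dilution series, 24hr, 30C, 99% humidity. Abs 600 nm growth. Pos ctrl CP55940 (top 92uM final); neg ctrl DMSO.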
ELG1 repair inh – inhibitors of ELG1-dependent DNA repair in HEK293T cells; HEK293T ELG1-luciferase reporter, luminescence, 16 h; DNA damage induced by 5-fluorouridine; Potency, µM (titrated, usually from 46.1 µM), usual class: inhibitors; hit rate 2.3% among 330,000; further: nearly all actives have a fitted effect of over 55% in size
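HEK293T cells expressing luciferase-tagged ELG1 (2,000/well) received 5-Fluorouridine plus compound or DMSO for 16 hr at 37 °C. Luciferase was read by ONE-Glo luminescence after 30 min at room temperature.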
Giardia killer – Giardia lamblia killing. Giardia lamblia trophozoite viability. activity change, % at 7.66 µM, hits read low. hit rate 0.15% among 340,000; in the data active means activity change below about -80%; inconclusive means between about -30% and that limit;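 further: parasites exposed to compound for two days anaerobically before the ATP read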
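Giardia trophozoites, 100 cells per well, were exposed to compounds for 48 hrs at 37 deg C under anaerobic conditions; viability was then read as ATP content by bioluminescence after 15-30 min at room temperature.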
Numbers stand for hits; n = inactive; u = inconclusive; x = not tested or not shown. Sampled rows, rich in hits. Any-hit rate of the full collection: about 2.3%. Unless noted, the call rests on the fitted dose curve; in most records, active means well fitted curve in the direction sought with a large enough effect; inconclusive means small, poorly fitted or top-dose-only effect, or another doubt; inactive means no such curve, though single readings can be large; an effect the other way counts as inactive or inconclusive.

SMILES	TRPV1 PAM	TRPV1 agonist	FUS yeast rescue	ELG1 repair inh	Giardia killer
COC(=O)[C@]12C[C@H](CC(=O)NCC3CCCCC3)C(=O)N(Cc3ccc4c(c3)OCO4)C1=C[C@H](C(C)C)O[C@@H]2C1CC1	x	x	14µM	x	x
Cn1c(SCC(=O)N/N=C/c2ccc([N+](=O)[O-])s2)nnc1-c1ccccc1	n	n	n	u	n
CCC(=O)N1CCc2cc(Br)cc(S(=O)(=O)N3CCC(C(=O)NC(C)(C)C)CC3)c21	n	n	n	7.3µM	n
CCN(CCCNC(=O)c1cn(CC)c2ccc(S(=O)(=O)N(C)C)cc2c1=O)c1cccc(C)c1	n	109	n	23µM	n
Cc1noc(C)c1CSCC(=O)N1CCN(c2ccc(F)cc2)CC1	n	n	x	11.2µM	n
CC[C@H](C)[C@H]1O[C@]2(CC[C@@H]1C)C[C@@H]1C[C@@H](CC=C(C)[C@@H](O[C@H]3C[C@H](OC)[C@@H](O[C@H]4C[C@H](OC)[C@@H](O)[C@H](C)O4)[C@H](C)O3)[C@@H](C)C=CC=C3CO[C@@H]4[C@H](O)C(C)=C[C@@H](C(=O)O1)[C@]34O)O2	x	x	7.08µM	x	n
Cc1ccc(C2CCN(C(=O)Nc3ccc(F)cc3)C2)cc1 (configuration not stated)	n	82.9	n	u	n
O=C(NC1CCCCC1)C(c1cccnc1)N(C(=O)CCl)c1ccccc1Cl (configuration not stated)	n	n	n	u	n
c1ccc(-c2nc(N3CCOCC3)c3ccccc3n2)nc1	n	n	n	16µM	n
COc1ccc(-c2c[n+](CC(=O)c3cccs3)c3n2CCC3)cc1	n	n	n	23µM	n
CCSc1ncc(Cl)c(C(=O)Nc2c(C(=O)c3ccc(C)c(F)c3)oc3ccccc23)n1	x	x	n	x	x
COc1cc(/C=N/Nc2ccccc2[N+](=O)[O-])cc(OC)c1O	n	n	n	n	n
CCN(CCNC(=O)Nc1ccc(Cl)cc1)c1ccccc1	n	n	n	5.2µM	n
COc1ccc(C2C3=C(N=C4SCC(=O)N42)c2ccccc2CC3)cc1OC (configuration not stated)	n	n	35.5µM	n	n
CCCCn1ccnc1C(=O)c1cccc(S(=O)(=O)N2CC(C)CC(C)C2)c1 (configuration not stated)	n	u	n	20.6µM	n
CCCS(=O)(=O)NC(=O)C1(C)CCN(C(=O)c2snnc2C)C1 (configuration not stated)	x	x	n	x	x
c1ccc(-c2nc(N3CCCCCC3)c3ccccc3n2)nc1	n	u	n	2.6µM	n
O=C(c1ccc2c(c1)N(Cc1ccc(Cl)cc1)C(=O)c1ccccc1S2(=O)=O)N1CCc2ccccc21	x	x	7.94µM	x	x
CC(=O)Nc1ccc2c(CSc3nnc(-c4cccnc4)n3-c3ccc(C)cc3C)cc(=O)oc2c1	n	n	n	9.2µM	n
NS(=O)(=O)c1ccc(N=Nc2c(-c3ccccc3)[nH]n(-c3nc(-c4ccccc4)cs3)c2=O)cc1	n	n	x	5.2µM	n
CCOc1ccc(NC(=O)Cn2cc(S(=O)(=O)N3CCN(c4ccccc4F)CC3)c3ccccc3c2=O)cc1	x	x	n	x	x
Cc1nc(N2CCN(c3ccccn3)CC2)c2c(C)c(C(=O)Nc3ccc(F)cc3F)sc2n1	n	u	n	11.6µM	n
CCc1ccc(NC(=O)CSC2=C(C#N)C(c3ccco3)C3=C(CCCC3=O)N2)cc1 (configuration not stated)	n	n	u	u	n
CCN1CCN(c2cc(C)c3cc(NC(=O)/C=C/c4cccc(Cl)c4)ccc3n2)CC1	x	x	n	x	x
O=C(Nc1ncc(Cc2cccc(C(F)(F)F)c2)s1)c1ccc(-c2cccc([N+](=O)[O-])c2)o1	n	n	n	12µM	n
SMILES	TRPV1 PAM	TRPV1 agonist	FUS yeast rescue	ELG1 repair inh	Giardia killer
CCCCOC(=O)Nc1ccc(C(N)=O)cc1	n	n	n	u	n
COc1cc(/C=N/Nc2ccc(S(N)(=O)=O)cc2[N+](=O)[O-])cc(OC)c1O	n	n	n	9.2µM	n
CCC1CCCCN1C(=O)CSc1nnc(-c2ccc(OC)c(OC)c2)o1 (configuration not stated)	x	x	n	x	x
CSc1ccc(CCNC(=O)CCn2c(=O)c3cccn3c3ccc(F)cc32)cc1	x	x	n	x	x
O=C(Nc1ncc([N+](=O)[O-])s1)C1CC(=O)N(c2ccc(F)cc2)C1 (configuration not stated)	n	n	n	n	-86
C[C@@H]1CN([C@@H](C)CO)C(=O)CCCn2nncc2CO[C@H]1CN(C)C(=O)Nc1cccc(Oc2ccccn2)c1	x	x	n	x	x
Cc1ccc(/C=N/Nc2nc(N3CCCCC3)nc(N3CCCCC3)n2)o1	n	85	n	n	n
